High-throughput results from PubChem BioAssay.
ClpP mod: qHTS Assay for Activators of ClpP; ATP-dependent Clp protease proteolytic subunit (Bacillus subtilis (strain 168)), P80244; purified B. subtilis ClpP, FRET peptide cleavage, 20 min; Potency, µM (series often up to 57.5 µM), inactives show top-dose activity change, negative = active; 340,000 tested, 1.9% active; active = well fitted falling curve with a large enough effect; inconclusive = small, poorly fitted or top-dose-only effect; inactive = no such curve, though single readings can be large or run the other way; note: the source files actives as falling curves though it sought activators and does not explain the sign; nearly all actives have a fitted effect of over 65% in size
Target sequence (P80244 whole entry, looked up): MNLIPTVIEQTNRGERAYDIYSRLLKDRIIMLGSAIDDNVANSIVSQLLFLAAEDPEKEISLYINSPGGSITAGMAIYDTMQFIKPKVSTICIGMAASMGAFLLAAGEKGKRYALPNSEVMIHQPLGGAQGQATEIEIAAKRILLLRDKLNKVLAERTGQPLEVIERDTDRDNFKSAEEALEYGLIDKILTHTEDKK
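FRET quenching reversal measured ClpP activation: 10 microg/mL B. subtilis ClpP at pH 8 with the FRET-FV decapeptide, read at 430 nm after 320 nm excitation. The 20-min minus 0-min signal was scaled between DMSO/no-enzyme wells and ADEP (5.8 microM final).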
DT40 TDP1 CPT: growth inhibition of DT40 Tdp1-/-;hTDP1 cells with camptothecin (screen for TDP1 inhibitors); Potency, µM (titrated, usually from 46.2 µM), for inactives: at the top dose activity change, negative = growth inhibition, usual class: inhibitors; AID 686979; chicken DT40 Tdp1-/-;hTDP1 cells + 20 nM CPT, ATP luminescence, 48 h; 420,000 tested, 12% active; note: % is set by controls: 0 for no effect and ±100 for the full control effect; nearly all actives have a fitted effect of over 55% in size
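Cell growth measured by CellTiter-Glo luminescence after a minimum 48 h, 37 C compound exposure with 20 nM CPT in Tdp1-knockout DT40 cells stably expressing hTDP1, seeded 400/well; qHTS titration format.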
TDP1 inh: TDP1 (human) enzyme inhibition; AID 485290; Q9NUW8; Potency, µM (top dose mostly 130 µM), without a hit: top-dose activity change, negative = inhibition, most hits filed as inhibitors; 350,000 tested, 0.28% active; recombinant TDP1, AlphaScreen DNA substrate cleavage; note: % is set by controls: 0 for no effect and ±100 for the full control effect; nearly all actives have a fitted effect of over 40% in size
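Compounds were preincubated with Tdp1 (1 nM final) for 15 min at room temperature before substrate (15 nM final) started a 5 min reaction; beads (10 ug/ml final) were then added for 10 min before AlphaScreen detection.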
TDP1 cell noCPT: qHTS for Inhibitors of human tyrosyl-DNA phosphodiesterase 1 (TDP1): qHTS in cells in absence of CPT; DT40 Tdp1-/- hTDP1 cells, no CPT, ATP luminescence, 48 h; Potency, µM (highest dose often 46.2 µM), for the others: at the top dose activity change, negative = growth inhibition, usual class: inhibitors; 420,000 tested, 15% active; AID 686978, 2013; note: % is set by controls: 0 for no effect and ±100 for the full control effect; nearly all actives have a fitted effect of over 55% in size
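No-CPT arm: Tdp1-/-;hTDP1 DT40 cells (400/well) plus compounds, incubated ≥48 hr at 37 °C. Readout CellTiter-Glo luminescence.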
An asterisk follows results filed as active; [ ] = dose if it differs, or a comment. An excerpt weighted towards active compounds, which were near 17% of everything screened. Unless noted, calls come from the whole dose curve; as a rule, active = well fitted curve in the direction sought with a large enough effect; inconclusive = small, poorly fitted or top-dose-only effect, or another doubt; inactive = no such curve, though single readings can be large; an effect the other way counts as inactive or inconclusive. Potency is the fitted concentration of half-maximal effect.

`O=C(CSc1nnnn1-c1ccccc1)Nc1ncc2c(n1)CC(c1ccccc1)CC2=O` (stereo not drawn) gave ClpP mod -0.2%, DT40 TDP1 CPT 15.8µM*, TDP1 inh -6.8% and TDP1 cell noCPT inconclusive.
CCOC(=O)c1c(NCC2CCCO2)c2ccccc2[nH]c1=O (stereo not drawn) was read as ClpP mod -1.3%, DT40 TDP1 CPT -11.1%, TDP1 inh 10.9% and TDP1 cell noCPT -13.1%.
For Cc1c(C(=O)N(Cc2ccccc2F)C2CCS(=O)(=O)C2)oc2ccccc12 (stereo not drawn) the results were ClpP mod 1.1%, DT40 TDP1 CPT inconclusive, TDP1 inh 3.7% and TDP1 cell noCPT inconclusive.
OC[C@@H]1CN(Cc2ccc(Cl)cc2)C[C@H](n2cnc3c(NC4CC4)ncnc32)O1 was read as ClpP mod 0.8%, DT40 TDP1 CPT inconclusive and TDP1 cell noCPT -26.4%.
`Cc1noc(C)c1-c1cncnc1NCc1cccnc1` gave DT40 TDP1 CPT 1.9% and TDP1 cell noCPT 2.0%.
Cc1ccc(C(=O)N/C(=C/c2ccc(-c3cc(C(F)(F)F)ccc3Cl)o2)C(=O)NCc2cccnc2)cc1 was read as ClpP mod -23.9%, DT40 TDP1 CPT inconclusive, TDP1 inh 1.9% and TDP1 cell noCPT 23.1µM*.
For COc1ccc(CC(O)CO)cc1OCc1ccccc1 (stereo not drawn) the results were ClpP mod 0.9%, DT40 TDP1 CPT 10.2% and TDP1 cell noCPT -12.9%.
`O=C(CN1CCC(C(O)(c2ccccc2)c2ccccc2)CC1)Nc1cc(Cl)ccc1Cl` gave ClpP mod -0.5%, DT40 TDP1 CPT inconclusive, TDP1 inh 0.0% and TDP1 cell noCPT 20µM*.
`CCCc1ccc(S(=O)(=O)NCc2nnc(SC)n2C)cc1` gave DT40 TDP1 CPT -6.3% and TDP1 cell noCPT -11.5%.
Screening Cc1cc(C(=O)N/N=C/c2ccc3c(c2)OCO3)c2ccccc2n1 returned ClpP mod -0.4%, DT40 TDP1 CPT 2.31µM*, TDP1 inh 7.1% and TDP1 cell noCPT 2.06µM*.
For Cn1c(NCc2ccc(Cl)cc2)nc2ccccc21 the results were DT40 TDP1 CPT inconclusive, TDP1 inh 2.7% and TDP1 cell noCPT 14.6µM*.
CCc1cc(C(=O)NCC(c2ccco2)N2CCCCC2)sc1C (stereo not drawn) was read as ClpP mod 0.9%, DT40 TDP1 CPT inconclusive, TDP1 inh 3.3% and TDP1 cell noCPT 14.6µM*.
Screening Oc1ccc(Oc2ccc(Oc3ccc(O)cc3)cc2)cc1 returned ClpP mod 2.6%, DT40 TDP1 CPT 5.8µM* and TDP1 cell noCPT 4.11µM*.
Screening CCC(=O)N1CCC1(C)C(=O)Nc1nccs1 (stereo not drawn) returned ClpP mod 0.6%, DT40 TDP1 CPT -5.6% and TDP1 cell noCPT inconclusive.
For COc1ccc(CNC(=O)N2[C@H]3CC[C@@H]2C=C(c2ccc(F)cc2OCc2ccccc2)C3)cc1OC the results were ClpP mod -3.7%, DT40 TDP1 CPT 8.2µM* and TDP1 cell noCPT 7.31µM*.
For CC(C)(Oc1ccc(Cl)cc1)C(=O)NCC(c1ccco1)N1CCCCC1 (stereo not drawn) the results were ClpP mod -1.9%, DT40 TDP1 CPT 20.6µM*, TDP1 inh 0.6% and TDP1 cell noCPT 18.4µM*.
CC(=O)c1ccc(NC(=O)CSc2nnc3c(n2)[nH]c2ccccc23)cc1 was read as ClpP mod -2.7%, DT40 TDP1 CPT inconclusive, TDP1 inh -2.1% and TDP1 cell noCPT 16.4µM*.
O/N=C1\CC/C(=N\O)c2nn(-c3ccccc3Cl)nc21 was read as ClpP mod -0.7%, DT40 TDP1 CPT inconclusive, TDP1 inh 2.0% and TDP1 cell noCPT inconclusive.
Screening COc1cc2c(C(=O)N3CCN(c4cccc(Cl)c4)CC3)cn(CC(C)C)c(=O)c2cc1OC returned ClpP mod 0.2%, DT40 TDP1 CPT 23.1µM*, TDP1 inh 6.0% and TDP1 cell noCPT inconclusive.
Cc1csc(NC(=O)c2ccc(Cn3nc(C)c(Br)c3C)o2)n1 was read as ClpP mod 2.6%, DT40 TDP1 CPT inconclusive, TDP1 inh 0.5% and TDP1 cell noCPT 20.6µM*.
O=C(NCC(c1cccnc1)N1CCN(c2ccccc2F)CC1)c1ccc(F)cc1 (stereo not drawn) was read as ClpP mod -0.2%, DT40 TDP1 CPT 14.6µM*, TDP1 inh -5.2% and TDP1 cell noCPT 20.6µM*.
CCc1nnc(N2CCN(c3ncnc4c3oc3ccccc34)CC2)s1 was read as ClpP mod -0.3%, DT40 TDP1 CPT 18.4µM*, TDP1 inh 6.8% and TDP1 cell noCPT 18.4µM*.
For CC1=C(C(=O)N2CCOCC2)CC(CC(=O)NCc2cccc3ccccc23)C(=O)N1Cc1ccccc1 (stereo not drawn) the results were ClpP mod 0.0%, DT40 TDP1 CPT inconclusive and TDP1 cell noCPT inconclusive.
`COc1ccc(C2c3[nH]c4ccccc4c3C[C@H]3C(=O)N(C4CCN(Cc5ccccc5)CC4)CC(=O)N23)cc1OC` (stereo partly drawn) gave ClpP mod -0.1%, DT40 TDP1 CPT 20.6µM* and TDP1 cell noCPT inconclusive.
O=CNc1cc(-c2ccc(C(=O)NC3CC3)cc2)cn2c(-c3ccc(F)c(Cl)c3)cnc12 was read as ClpP mod -23.7%, DT40 TDP1 CPT 18.4µM* and TDP1 cell noCPT 13µM*.
For COc1cccc(Nc2nc(Nc3ccc(Cl)c(C(=O)O)c3)nc(C)c2[N+](=O)[O-])c1 the results were ClpP mod -0.6%, DT40 TDP1 CPT -22.5% and TDP1 cell noCPT -16.7%.
O=C1c2ccccc2C(=O)c2c(/C=C/N3CCCCC3)ccnc21 was read as ClpP mod -1.8%, DT40 TDP1 CPT 6.51µM* and TDP1 cell noCPT 10.3µM*.
For CC1CN(c2nnc(NC(=O)c3ccccc3)s2)CC(C)O1 (stereo not drawn) the results were ClpP mod -2.8%, DT40 TDP1 CPT -20.8%, TDP1 inh 1.6% and TDP1 cell noCPT -10.6%.
For Cc1ccc(NC(=O)c2ccc([N+](=O)[O-])s2)cc1S(=O)(=O)N1CCOCC1 the results were DT40 TDP1 CPT 16.4µM*, TDP1 inh -1.2% and TDP1 cell noCPT 16.4µM*.
For Cc1ccc(NS(=O)(=O)c2ccc3[nH]c(=O)[nH]c3c2)cc1C the results were TDP1 inh 1.4%.
